Screens from PubChem.
Rows were chosen to be rich in hits. Some 7.7% of all compounds tested hit in one or more screens of this group.
Shh pathway inh: Sonic Hedgehog pathway inhibition; Shh-LIGHT2 Gli-luciferase reporter, 30 h; inhibition, % (concentration not given with the values); 2.1% of 22,000 active;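 active = mean inhibition across valid replicates above about 65%, limit read from the data; inconclusive = mean under the limit, yet half or more replicates past it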;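 also: pathway switched on by Shh-conditioned medium diluted 1 in 25 in low serum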
NOMO-1 viab: STK33 inhibitor candidate reducing NOMO-1 cell viability; NOMO-1 AML viability, CellTiter-Glo luminescence, 72 h; inhibition, % (no concentration beside the values); 7.5% of 37,000 active; AID 2330; in the data active = inhibition above about 80%; inconclusive = no clear call, values can overlap the other calls
PD-1 reversal: activators reversing PD-1 mediated T-cell inhibition | primary human CD4 T cells, PD-L1 beads, CellTiter-Glo 96 h | activation, % (concentration not given with the values) | 29,000 tested, under 10 active | AID 2316; call rule not given here;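 also: 0% = median vehicle wells and 100% = positive control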
Starred values were filed as active, the others as inactive; ? = inconclusive; / = not tested or not shown.

SMILES | Shh pathway inh | NOMO-1 viab | PD-1 reversal
COc1ccc(CNC(=O)C2CCCCC2C(=O)O)cc1 (configuration not stated) | / | 18 | /
CCOC(=O)c1oc2ccccc2c1NC(=O)CCN1CCCCC1 | / | 18 | 0
Cc1ccc(-c2nnc(SCC(=O)Nc3c(C)cc(C)cc3C)o2)cc1 | / | 29 | -3
COc1ccc(CN2C(=O)C(O)(CC(=O)c3ccc4ccccc4c3)c3ccccc32)cc1OC (configuration not stated) | / | 61 | /
C[C@H](CO)N1C[C@H](C)[C@@H](CN(C)C(=O)Nc2ccc(F)cc2)Oc2c(NC(=O)Nc3cccc4ccccc34)cccc2C1=O | 2 | 56 | -3
Cc1ccccc1NC(=O)c1ccccc1NC(=O)c1ccccc1 | -33 | 30 | 1
C[C@H](CO)N1C[C@H](C)[C@H](CN(C)Cc2ccc(Cl)c(Cl)c2)Oc2c(NC(=O)c3nc4ccccc4s3)cccc2C1=O | -32 | 104* | -5
NC(=O)C1(N2CCCCC2)CCN(CC(=O)Nc2ccc(Cl)cc2)CC1 | / | -8 | 1
Cc1ccc(NC(=O)CSc2ncccn2)cc1C | / | 3 | 0
C[C@@H]1CN([C@@H](C)CO)C(=O)c2cccc(NC(=O)Nc3ccc(F)cc3)c2O[C@@H]1CN(C)S(=O)(=O)c1ccc(Cl)cc1 | 35 | 82* | 1
CCOC(=O)C1=C(S)N(C#N)C(=O)C(C#N)C12CCNCC2 (configuration not stated) | -38 | 11 | 1
CC(C)n1cnc2c(Nc3cccc(Cl)c3)nc(NCCO)nc21 | 75* | 31 | 7
Cc1noc(C)c1S(=O)(=O)Nc1ccc2c(c1)CC(=O)N([C@@H](C)CO)C[C@H](C)[C@H](CN(C)C(=O)Nc1ccc(C(F)(F)F)cc1)O2 | 66* | -1 | /
COc1ccc(OC)c(NC(=O)C2=C(C)NC(=S)NC2c2ccc(OC)cc2OC)c1 (configuration not stated) | / | 38 | -8
O=C(Oc1ccccc1OC(=O)c1ccccc1)c1ccccc1 | 0 | 115* | -3
CC(NS(=O)(=O)c1ccc(Cl)cc1)C(=O)Nc1ccccc1Sc1ccccc1 (configuration not stated) | / | 41 | 1
COc1cc(OC)cc(-c2nnc(SCC(=O)Nc3ccc(I)cc3)o2)c1 | / | 90* | -5
O=C(COc1ccc(CO)cc1)Nc1ccccc1 | / | -2 | 4
COc1ccc(CNCCSc2nnnn2C)cc1 | / | 9 | 3
CC(C)(C)c1cc(-c2cccs2)c(C#N)c(SCC(=O)Oc2ccccc2)n1 | 65* | 18 | -32
COc1ccc(S(=O)(=O)N(C)C[C@@H]2Oc3ccc(NC(=O)Nc4ccc5c(c4)OCO5)cc3CC(=O)N([C@@H](C)CO)C[C@@H]2C)cc1 | -11 | 65 | /
COc1ccc(NC(=O)COc2ccc(C(C)C)cc2Br)c([N+](=O)[O-])c1 | / | -2 | -3
CC1OC(OC2C(O[C@H]3OC[C@](O)(CO)[C@H]3O)COC(O[C@@H]3[C@@H](O)[C@@H](O)[C@H](OC4C(OC(=O)[C@]56CCC(C)(C)CC5C5=CCC7[C@@]8(C)C[C@H](O)[C@H](OC9OC(CO)C(O)C(O)C9O)[C@@](C)(CO)C8[C@H](O)C[C@@]7(C)[C@]5(C)CC6)OCC(O)C4O)O[C@H]3C)C2O)C(O)C(O)C1O (some centres not stated) | 4 | 76 | -6
Cc1ccc(S(=O)(=O)CCSc2sc(C#N)c3c2C(=O)CC(C)(C)C3)cc1 | 66* | 94* | -2
COc1ccc(NC(=O)Nc2ccc3c(c2)C(=O)N([C@H](C)CO)C[C@@H](C)[C@H](CN(C)Cc2ccc(C(F)(F)F)cc2)O3)cc1 | / | 49 | -1
SMILES | Shh pathway inh | NOMO-1 viab | PD-1 reversal
Cc1ccc(S(=O)(=O)NCC(=O)N2CCC(C)CC2)cc1 | / | 2 | 2
COc1ccc2c(c1)SC1=NC(=O)C(Cc3ccccc3)C(=O)N12 (configuration not stated) | 20 | 6 | 1
NC(=NC(=O)c1cnccc1C(F)(F)F)c1ccccn1 | -18 | -17 | 0
COc1c(-c2coc3cc4c(cc3c2=O)CC(O)C(C)(C)O4)ccc2c1C=CC(C)(C)O2 (configuration not stated) | 91* | 102* | /
C[C@H]1CN([C@@H](C)CO)C(=O)c2cc(NS(=O)(=O)c3ccc(Cl)cc3)ccc2O[C@H]1CN(C)Cc1ccc(C(=O)Nc2ccccc2N)cc1 | / | 111* | -1
Cc1ccccc1C(=O)Nc1ccc(OCC(=O)O)cc1 | / | 8 | 0
COc1ccc(N2CCc3c(C)c(C#N)c4nc5ccccc5n4c32)cc1 | 6 | 114* | -1
O=C(CCN1C(=O)c2ccccc2C1=O)Nc1ccc(NC(=O)c2ccco2)cc1 | / | 26 | 0
c1ccc(-c2nn3c(Cn4cnc5ccccc54)nnc3s2)nc1 | / | 15 | /
COC(=O)c1cc(OC)c(OC)cc1NC(=O)C(C)Oc1ccc(Br)cc1 (configuration not stated) | / | 28 | -1
COC(=O)c1ccccc1NC(=O)COc1ccc2ccccc2c1Br | / | 84* | -1
CN1C=C(c2ccccc2)N(c2ccccc2)C1 | -38 | 11 | 1
O=C1C(=O)N(CCN2CCOCC2)C(c2ccc(Cl)cc2)C1C(=O)c1cccs1 (configuration not stated) | / | -11 | 1
CCNc1nc(F)cc(=O)[nH]1 | / | -20 | -1
O=C(CC1(O)C(=O)N(Cc2cccc3ccccc23)c2ccccc21)c1ccco1 (configuration not stated) | / | 111* | /
NC(N)=Nc1nc(-c2ccc(-c3ccccc3)cc2)cs1 | -9 | 115* | -14
Cc1cc(C)c(C#N)c(Sc2ncnc3c2nnn3Cc2ccccc2)n1 | / | 116* | -7
O=C(CSCc1cccc2ccccc12)Nc1ccc(C(F)(F)F)cc1 | 20 | 31 | 0
CC(C)(C)c1ccc(NC(=O)c2cnccn2)cc1 | -19 | 22 | 0
C[C@@H]1CCCCO[C@H](CN(C)Cc2ccccc2)[C@@H](C)CN([C@H](C)CO)C(=O)c2cc(NS(=O)(=O)c3cccs3)ccc2O1 | 18 | 28 | 0
CC(=O)[C@@]1(O)CCC2C3CCC4=CC(=O)CC[C@]4(C)C3CC[C@@]21C (some centres not stated) | 32 | 34 | /
C[C@@H]1CN([C@H](C)CO)C(=O)c2cc(NC(=O)Nc3ccc(F)cc3)ccc2O[C@@H]1CN(C)CC1CCCCC1 | -11 | 12 | /
C[C@H]1CN([C@@H](C)CO)C(=O)c2cccc(NC(=O)Nc3ccc(C(F)(F)F)cc3)c2O[C@@H]1CN(C)C(=O)Nc1ccc(C(F)(F)F)cc1 | -1 | 88* | -3
C[C@H]1CN([C@@H](C)CO)C(=O)Cc2cc(NC(=O)Nc3ccc(C(F)(F)F)cc3)ccc2O[C@@H]1CN(C)S(=O)(=O)c1ccc(F)cc1 | 24 | 69 | /
Cc1noc(C)c1NC(=O)Nc1cccc2c1O[C@@H](CN(C)S(C)(=O)=O)[C@H](C)CN([C@H](C)CO)C2=O | 11 | 18 | 1
SMILES | Shh pathway inh | NOMO-1 viab | PD-1 reversal
Clc1ccc(-n2c(SCc3nc4ccccc4s3)nnc2-c2cccs2)cc1 | / | 30 | /
CCOC(=O)c1cnc(S/C=C/C(=O)c2ccc(Cl)cc2)nc1N | -33 | 117* | -3
CCN(CC(=O)O)S(=O)(=O)c1ccc(C)cc1 | / | 11 | 2
Cc1cc(C(=O)Nc2cccc3c2O[C@@H](CN(C)Cc2ccc(C(=O)Nc4ccccc4N)cc2)[C@H](C)CN([C@H](C)CO)C3=O)n(C)n1 | / | 72 | 0
COc1ccc(OC)c(-n2c(CN3CCC(C(N)=O)CC3)nc3ccccc3c2=O)c1 | / | 27 | 1
Cc1cccc(NC(=O)C2CN(S(=O)(=O)c3ccccc3)CCN2S(=O)(=O)c2ccccc2)c1 (configuration not stated) | / | 6 | /
CN(CC(=O)Nc1ccccc1C(=O)N1CCCCC1)S(=O)(=O)c1ccc2ccccc2c1 | / | 26 | 0
